# Only a selection was taken, and hits are over-represented in it overall.
# mHTT CaM bind – mutant huntingtin-calmodulin interaction inhibitors – biochemical, AlphaScreen, primary screen. AlphaScreen His-mHTT/GST-CaM binding, luminescence. 3.6% of 190,000 active. inhibition, % at 15 µM;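 also: 0% = both proteins with DMSO and 100% = one protein alone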
# Pf apPOL inh – Pf-apPOL inhibitors, biochemical, fluorescence. Plasmodium falciparum apicoplast DNA polymerase (apPOL). Recombinant Pf-apPOL, molecular beacon fluorescence, 1.5 h. inhibition, % at 10 µM. 0.25% of 210,000 active. AID 1794808, 2022
# Active calls of the source: *; . = no result shown; + = active, no number; ! = a repeat was not active. Rule as the data show it: active = inhibition above about 50%; inactive = the rest.
SMILES,mHTT CaM bind,Pf apPOL inh
Cc1ccccc1OCc1ccc(-c2nc(C#N)c(NCc3cccnc3)o2)o1,54*,-8
O=c1[nH]c(-c2ccc(F)cc2)cn1-c1ccc(Br)cc1,6,0
O=C(NC(Nc1ccc(Cl)cc1)C(=O)c1ccccc1)c1cccs1 (centres undefined),81*,-3
Cc1nn(Cc2ccc(F)cc2)c(C)c1NC(=O)c1noc2c1CCCCC2,53*,-5
O=C1C[C@H]2C=CCc3cccc(c32)CN1Cc1ccc(F)cc1,32,-8
CCC1CCCCN1S(=O)(=O)c1cc(C)c(C)cc1OC (centres undefined),-10,0
Cc1ccc(CCN2CC(C(=O)NCc3ccc(F)cc3)CC2=O)cc1 (centres undefined),6,2
CCOc1ccccc1NC(=O)C1CC(=O)NC(=N)S1 (centres undefined),0,-4
CSc1ccccc1C(=O)N1CCN(c2c(C)nn(C3CCS(=O)(=O)C3)c2C)CC1 (centres undefined),-2,-1
CC(=O)Nc1nc2c(ncn2COCCO)c(=O)[nH]1,0,-6
CCCC1CCc2c(sc(NC(=O)c3cccnc3)c2C(N)=O)C1 (centres undefined),7,5
O=C(Nc1nc(-c2ccccn2)cs1)c1cc(-c2ccco2)on1,100*,-213
Cc1oc(C2CCN(C(=O)c3ccc(F)cc3F)CC2)nc1C(=O)N1CCCC1,-2,-4
CC(/C=C1\SC(=O)N(c2ccc(O)cc2)C1=O)=C\c1ccccc1,60*,-4
O=C(Cc1ccsc1)N1CCC2(C1)NCc1ccccc1NC2=NC1CCCC1 (centres undefined),9,-8
COc1cc(O)c(C(CCN2CCN(c3ccccc3)CC2)c2cc(OC)c(OC)c(OC)c2)c(OC)c1 (centres undefined),100*,-5
Cc1cc(Sc2cc(C)c(O)c(C(C)(C)C)c2)cc(C(C)(C)C)c1O,15,.
CCCc1cc(-c2oncc2-c2ccc3c(c2)OCCO3)c(O)cc1OC,63*,3
Cc1cc(C)c2c(c1)[nH]c1nnc(SCC(=O)N3CCN(c4ccccc4)CC3)nc12,74*,1
Clc1ccc(-c2nc(CN3CCOCC3)cs2)cc1,.,6
COCCNC(=O)Cc1ccc(NC(=O)c2c(F)cccc2F)cc1,-9,-10
COc1ccc(NC(=O)C2CCN(c3cc(N4CCCC4)ncn3)CC2)cc1OC,17,-8
CS(=O)(=O)N1CCc2ccc(NC(=O)Nc3ccccc3Br)cc21,6,-2
O=C(Cc1ccccc1Cl)NC1(c2nc(-c3ccncc3)no2)CCCCC1,13,4
CC1C(=O)N(c2cccc(Br)c2)CCN1C(=O)c1ccc(Cl)cc1 (centres undefined),3,-3
SMILES,mHTT CaM bind,Pf apPOL inh
COc1ccc(C(=O)Nc2ccc(I)cc2)c(OC)c1,2,-2
CC(=O)Nc1ccccc1/C=C/c1ccc2cccc(O)c2n1,26,4
Fc1ccc([C@@H]2Nc3c(F)cccc3[C@@H]3C=CC[C@@H]32)cc1,-11,.
O=C(Cc1ccccc1Cl)Nc1cnc(N2CCCC2)nc1,3,-6
CCCCCCN1C[C@@H](O)[C@H](n2cc(C3CC3)nn2)C[C@@H]1c1ccccc1,30,-2
O=C(NCc1ccc(F)cc1)C1CC(=O)N(Cc2cccc(Br)c2)C1 (centres undefined),12,-4
COc1ccccc1Nc1nc(-c2c(C)nc3sccn23)cs1,80*,-4
CCOc1ccc(C(=O)Nc2cc(C)ns2)cc1,-12,-14
CN(C)CCSc1ncccc1C(=O)N(C)C,-7,-3
COc1ccc(CNc2cc([N+](=O)[O-])ccc2OC)cc1,-41,-2
Cc1ccc(C(=O)N2CCC(CCNS(=O)(=O)c3c(C)noc3C)CC2)cc1,62*,-1
COc1ccc(-c2c3c(=O)n(C)c(=O)n(C)c3cn2C2CCCCC2)cc1,33,67*
Cc1nc(NS(=O)(=O)CCOc2ccc(F)cc2)sc1C,-17,-7
COc1ccccc1C1SCCN1C(=O)Nc1ccc(Cl)c(Cl)c1 (centres undefined),97*,-6
O=C(CC1CCN(C(=O)c2ccccc2Cl)CC1)NC1CCCC1,-6,-9
COc1ccc(CC(=O)N2CCC3(CC2)NC(=O)c2cccc(Cl)c2N3)cc1,3,5
Cn1nc(CC#N)c(C#N)c1N,.,11
Cc1cccc(OCC(=O)NCCC2CCN(C(=O)Nc3ccccc3)CC2)c1,9,3
COc1ccc(OC)c(S(=O)(=O)n2nnc3ccccc32)c1,100*,-4
COCCN(CCOC)Cc1c(O)ccc2c1OC(=Cc1ccc(C)cc1)C2=O,14,-24
O=C(Nc1nnc(C2CC(=O)N(c3ccc(Cl)cc3)C2)o1)c1ccc(F)cc1 (centres undefined),16,-2
CN(C)c1cccc(C(=O)NCC2CCN(c3cc(-c4ccccn4)[nH]n3)CC2)c1,55*,0
Cc1ccc(C(=O)NCc2ccc(Cl)cc2)c(Cl)c1,0,-5
O=C(Nc1nc2c(s1)CCCC2)C(c1ccccc1)n1cccc1 (centres undefined),95*,19
CCCn1cc(S(=O)(=O)Nc2ccc(Cl)cc2F)c2cccnc21,39,13
SMILES,mHTT CaM bind,Pf apPOL inh
O=S(=O)(NCC(O)c1ccc(C(F)(F)F)cc1)c1ccc2c(c1)CCCC2 (centres undefined),100*,-2
Cc1ccc2nc3c(N)c(Cl)cc4c3c(c2c1)-c1ccccc1C4=O,61*,-3
CC(C)C[C@@H](COCc1cccc(Cl)c1)N1CCN(C(=O)c2cccc(C(F)(F)F)c2)CCC1=O,87*!,-3
Cc1ccc(S(=O)(=O)c2cc3c(=O)n4ccccc4nc3n(Cc3ccco3)c2=N)cc1,52*,2
CN(C(=O)c1cccc(-c2cnc(N3CCCCC3)nc2)c1)C1CCCCC1,-4,-2
COCOCCn1cc(CN2CCS(=O)(=O)N(Cc3ccc(-c4ccccc4)cc3)C(C)C2=O)nn1 (centres undefined),59*,6
O=c1[nH]c(-c2ccccc2O)nc2ccccc12,-9,2
Cc1nccn1Cc1nc(-c2ccc(Cl)cc2)no1,-9,-3
Cc1ccc(C)n1-c1ccc(Cl)cc1O,93*,-8
CC(=O)N1CCc2sc(C(=O)NCc3cccc(Br)c3)cc2C1,56*,0
CC(C)Oc1ccccc1-c1nc(C(=O)N2CCOCC2)cs1,-2,-8
COc1ccc(OC)c(OCCOCCOc2cc(OC)ccc2OC)c1,.,7
Cc1ccccc1/C=C1\N=C(c2ccc(C)c([N+](=O)[O-])c2)OC1=O,55*,2
COc1ccc(/C=C2\C(=O)Nc3ccc(Cl)cc32)cc1OC,74*,-11
CCOc1cc(C2Nc3ccccc3NC3=C2C(=O)CC(c2cccs2)C3)cc(Cl)c1O (centres undefined),28,-12
NC(=S)N/N=C/c1cc(Br)cc(Br)c1O,+,.
COc1ccccc1-c1c(C(F)(F)F)oc2cc(OCC=C(C)C)ccc2c1=O,-8,1
Nc1nonc1-n1nnc(C(=O)NO)c1-c1ccccc1,0,-3
COc1ccc(-n2cc(C(=O)N3CCC4(CC3)OCCO4)c3ccccc3c2=O)cc1,2,-3
Cc1ccc(-c2nc3ccccc3s2)cc1NC(=O)c1ncn[nH]1,98*,-4

# Compound activity as filed in PubChem.
